The results in this text go back to PubChem BioAssay (NCI).

The panel holds about 79,000 compounds, 15% with a hit somewhere; the sample as a whole holds those more often. Unmarked numbers belong to inactive results. Active and inactive are the calls of the source. No stated cut-off is given here; in the data, active means growth inhibition above about 70%; inactive means the rest.

Assay [1] can be described thus: NCI Yeast Anticancer Drug Screen. Data for the rad50 strain (AID 155).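 Further: 0% = growth of vehicle-only cultures of the same strain.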 The settings on record: S. cerevisiae rad50 strain growth inhibition, active compounds read high. In a few lines:
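Readout: growth inhibition relative to vehicle-treated cultures. Compound exposure was carried out in a genetically defined yeast strain deficient in DNA damage repair.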

The nature of assay [2]: NCI Yeast Anticancer Drug Screen. Data for the mec2-1 strain (AID 157). As to conditions: S. cerevisiae mec2-1 strain, active compounds read high. In short, it runs like this:
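Mutant yeast (mec2-1) grown with compound; growth inhibition relative to vehicle control reported.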

A short description of assay [3]: NCI Yeast Anticancer Drug Screen. Data for the sgs1 mgt1 strain (AID 161).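 Further: 0% = growth of cultures given vehicle only.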 The settings on record: S. cerevisiae sgs1 mgt1 strain, active compounds read high. In a few lines:
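Percent growth inhibition was derived by comparing compound-exposed mutant yeast with vehicle-exposed cultures. The strain carries alterations in DNA damage repair.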

Assay [4] can be described thus: NCI Yeast Anticancer Drug Screen. Data for the cln2 rad14 strain (AID 165).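 Further: 0% = growth equal to vehicle treated cultures.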 The settings on record: S. cerevisiae cln2 rad14 strain, active compounds read high. In short, it runs like this:
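Readout is yeast growth inhibition versus vehicle-treated controls, using a strain with cln2 and rad14 alterations exposed to compound.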

Assay [5] is described as follows: NCI Yeast Anticancer Drug Screen. Data for the bub3 strain (AID 167). As to conditions: S. cerevisiae bub3 mutant strain, active compounds read high. In a few lines: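 Readout: yeast growth inhibition, expressed relative to vehicle-only wells. The test organism is a mutant strain from a panel with lesions in DNA repair or checkpoint genes.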
Assay [6] can be described thus: NCI Yeast Anticancer Drug Screen. Data for the mlh1 rad18 strain (AID 175). The settings on record: S. cerevisiae mlh1 rad18 strain growth inhibition, active compounds read high. In short, it runs like this: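 Genetically defined yeast (DNA repair-deficient) exposed to compounds; growth inhibition determined relative to vehicle.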
[7] abbreviates: at 5.0 µM (retest, dose inferred, filed as 0.5).
[8] abbreviates: at 50.0 µM (retest, dose inferred, filed as 5.0).

In the case of `C=C1CC(C)(COc2ccc3c(C)c(C)c(=O)oc3c2C)OC1=O` (configuration not stated), the growth inhibition in assay [1] (setting [7]) was 26%; in assay [1] (setting [8]) it was 82% (active); in assay [1] (at 50.0 µM) it was -23.4%; in assay [2] (setting [7]) it was 16%; in assay [2] (setting [8]) it was 90% (active); in assay [2] (at 50.0 µM) it was -75.4%. Further, the growth inhibition in assay [3] (setting [7]) was 24%; in assay [3] (setting [8]), 73% (active); in assay [3] (at 50.0 µM) it was -10.7%; in assay [4] (setting [7]), 30%; in assay [4] (setting [8]), 64%; in assay [4] (at 50.0 µM) it was -23.1%. Moreover, the growth inhibition was 26% in assay [5] (setting [7]); 86% (active) in assay [5] (setting [8]); -10.8% in assay [5] (at 50.0 µM); 29% in assay [6] (setting [7]); 94% (active) in assay [6] (setting [8]); -24.7% in assay [6] (at 50.0 µM).

For the molecule `N#[N+]c1ccc2c(S(=O)(=O)Oc3ccc(C(=O)c4ccccc4)c(OS(=O)(=O)c4cccc5c([O-])c([N+]#N)ccc45)c3)cccc2c1[O-]`, the growth inhibition is -10% in assay [1] (setting [7]); 46% in assay [1] (setting [8]); 82.5% (active) in assay [1] (at 50.0 µM); -7% in assay [2] (setting [7]); 33% in assay [2] (setting [8]); 85.3% (active) in assay [2] (at 50.0 µM). For the same molecule, the growth inhibition in assay [3] (setting [7]) is 1%; in assay [3] (setting [8]), 59%; in assay [3] (at 50.0 µM), 77.2% (active); in assay [4] (setting [7]), 36%; in assay [4] (setting [8]), 45%; in assay [4] (at 50.0 µM), 84% (active). For the same molecule, the growth inhibition in assay [5] (setting [7]) is -3%; in assay [5] (setting [8]) it was 31%; in assay [5] (at 50.0 µM), 77.1% (active); in assay [6] (setting [7]), -13%; in assay [6] (setting [8]), 4%; in assay [6] (at 50.0 µM), 72.7% (active).

For `CCN(CC)CCOc1ccc(/C(C#N)=C/c2ccc(C(F)(F)F)cc2)cc1`, the growth inhibition in assay [1] (setting [7]) was 36%; in assay [1] (setting [8]), 96% (active); in assay [1] (at 50.0 µM) it was 75.5% (active); in assay [2] (setting [7]), 34%; in assay [2] (setting [8]), 99% (active); in assay [2] (at 50.0 µM), 48.6%. Also, the growth inhibition in assay [3] (setting [7]) is 65%; in assay [3] (setting [8]) it was 98% (active); in assay [3] (at 50.0 µM), 90.5% (active); in assay [4] (setting [7]), 48%; in assay [4] (setting [8]), 90% (active); in assay [4] (at 50.0 µM) it was 69.3%. Besides, the growth inhibition in assay [5] (setting [7]) was 54%; in assay [5] (setting [8]), 98% (active); in assay [5] (at 50.0 µM) it was 54.1%; in assay [6] (setting [7]), 38%; in assay [6] (setting [8]), 99% (active); in assay [6] (at 50.0 µM) it was 90.8% (active).

Take `Clc1ccc(-c2nc3ccc(Cl)cc3[nH]2)cc1`: the growth inhibition in assay [1] (setting [7]) is -2%; in assay [1] (setting [8]) it was 90% (active); in assay [1] (at 50.0 µM) it was 76.8% (active); in assay [2] (setting [7]), -3%; in assay [2] (setting [8]), 88% (active); in assay [2] (at 50.0 µM), 86.7% (active). The growth inhibition in assay [3] (setting [7]) was -5%; in assay [3] (setting [8]), 93% (active); in assay [3] (at 50.0 µM), -30.9%; in assay [4] (setting [7]), 0%; in assay [4] (setting [8]), 92% (active); in assay [4] (at 50.0 µM) it was 84.3% (active). Also, the growth inhibition in assay [5] (setting [7]) was 19%; in assay [5] (setting [8]), 96% (active); in assay [5] (at 50.0 µM) it was 88% (active); in assay [6] (setting [7]), -38%; in assay [6] (setting [8]), 54%; in assay [6] (at 50.0 µM), 35.3%.

On to `OC1(C2c3ccccc3-c3ccccc32)c2ccccc2-c2ccccc21`, for which the growth inhibition in assay [1] (setting [7]) was 66%; in assay [1] (setting [8]) it was 90% (active); in assay [1] (at 50.0 µM) it was 94.4% (active); in assay [2] (setting [7]), 38%; in assay [2] (setting [8]) it was 94% (active); in assay [2] (at 50.0 µM), 80.7% (active). For the same molecule, the growth inhibition in assay [3] (setting [7]) was 45%; in assay [3] (setting [8]), 94% (active); in assay [3] (at 50.0 µM), 94.3% (active); in assay [4] (setting [7]), 11%; in assay [4] (setting [8]), 90% (active); in assay [4] (at 50.0 µM) it was 52.1%. Also, the growth inhibition in assay [5] (setting [7]) was 28%; in assay [5] (setting [8]), 92% (active); in assay [5] (at 50.0 µM), 81.1% (active); in assay [6] (setting [7]), 84% (active); in assay [6] (setting [8]) it was 93% (active); in assay [6] (at 50.0 µM), 94.6% (active).

With `CC(C(=O)O)c1c(-c2ccccc2)ccc2ccccc12` (configuration not stated), the growth inhibition in assay [1] (setting [7]) was 37%; in assay [1] (setting [8]), 3%; in assay [1] (at 50.0 µM) it was 38.9%; in assay [2] (setting [7]), 22%; in assay [2] (setting [8]) it was 4%; in assay [2] (at 50.0 µM), 51.1%. Further, the growth inhibition was 2% in assay [3] (setting [7]); 32% in assay [3] (setting [8]); 51.5% in assay [3] (at 50.0 µM); -8% in assay [4] (setting [7]); 12% in assay [4] (setting [8]); 52.1% in assay [4] (at 50.0 µM). The growth inhibition in assay [5] (setting [7]) is 6%; in assay [5] (setting [8]), 14%; in assay [5] (at 50.0 µM), 38.9%; in assay [6] (setting [7]) it was 5%; in assay [6] (setting [8]), 24%; in assay [6] (at 50.0 µM), 63.6%.

For the molecule `Clc1ccc(N=Cc2c3ccccc3cc3ccccc23)c(Cl)c1`, the growth inhibition in assay [1] (setting [7]) is 0%; in assay [1] (setting [8]), -3%; in assay [1] (at 50.0 µM), 79.7% (active); in assay [2] (setting [7]) it was 3%; in assay [2] (setting [8]) it was 2%; in assay [2] (at 50.0 µM) it was 85.4% (active). The growth inhibition in assay [3] (setting [7]) was -5%; in assay [3] (setting [8]), 5%; in assay [3] (at 50.0 µM), 87.4% (active); in assay [4] (setting [7]), 15%; in assay [4] (setting [8]), 22%; in assay [4] (at 50.0 µM), 31%. Besides, the growth inhibition in assay [5] (setting [7]) is 2%; in assay [5] (setting [8]) it was 29%; in assay [5] (at 50.0 µM) it was 79.5% (active); in assay [6] (setting [7]) it was -7%; in assay [6] (setting [8]) it was 44%; in assay [6] (at 50.0 µM), 77.5% (active).

For the molecule `CC(=O)c1ccc(OCc2ccccc2)cc1`, the growth inhibition is 1% in assay [1] (setting [7]); -6% in assay [1] (setting [8]); -2.25% in assay [1] (at 50.0 µM); 1% in assay [2] (setting [7]); 5% in assay [2] (setting [8]); -15.5% in assay [2] (at 50.0 µM). The growth inhibition in assay [3] (setting [7]) is 16%; in assay [3] (setting [8]) it was -6%; in assay [3] (at 50.0 µM), -17.9%; in assay [4] (setting [7]) it was -3%; in assay [4] (setting [8]) it was 2%; in assay [4] (at 50.0 µM), 63.9%. The growth inhibition in assay [5] (setting [7]) was 2%; in assay [5] (setting [8]) it was 3%; in assay [5] (at 50.0 µM) it was 9.75%; in assay [6] (setting [7]) it was -3%; in assay [6] (setting [8]) it was -9%; in assay [6] (at 50.0 µM) it was 15.2%.

Regarding `O=C1c2ccc3ccccc3c2CN2C(=O)CCC12` (configuration not stated), the growth inhibition in assay [1] (setting [7]) was 4%; in assay [1] (setting [8]), 83% (active); in assay [1] (at 50.0 µM), 25.2%; in assay [2] (setting [7]), -11%; in assay [2] (setting [8]), 16%; in assay [2] (at 50.0 µM) it was -6.6%. The growth inhibition in assay [3] (setting [7]) was -5%; in assay [3] (setting [8]), 28%; in assay [3] (at 50.0 µM), 21.7%; in assay [4] (setting [7]), 7%; in assay [4] (setting [8]) it was 66%; in assay [4] (at 50.0 µM), -4.3%. Besides, the growth inhibition in assay [5] (setting [7]) was -5%; in assay [5] (setting [8]), 39%; in assay [5] (at 50.0 µM), 6.2%; in assay [6] (setting [7]), 4%; in assay [6] (setting [8]) it was 43%; in assay [6] (at 50.0 µM), 23.5%.
